Assay outcomes (PubChem BioAssay)
In the library only some 3.1% were active in any assay of this set; here they are far more common.
KLK7 zymogen act = proKLK7 (human) activation, primary screen; P49862; purified proKLK7, EDANS-DABCYL substrate fluorescence; 100% is mature enzyme control, 0% vehicle; activation, % at 7 µM; actives 0.9% (n = 370,000);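 active means activation above the mean of all tested compounds plus 3 SD, computed per campaign excluding outliers beyond control limits, cut at about 13% in these data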
UHRF1 MBD2 ctr = UHRF1 methyl-DNA binding inhibition; inhibition, % at 4.4 µM; AID 687016; Q96T88; actives 0.75% (n = 370,000); UHRF1 binding to methylated oligo, TR-FRET; in the data active means inhibition above about 21%;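 further: UHRF1 SRA domain binding a hemimethylated CpG hairpin DNA probe; 0% = median of test compound wells and 100% = reference inhibitor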
Neddyl block = cullin neddylation inhibition | AID 651699 | calls only at 25 µM | P61081+Q13564 | actives 0.58% (n = 360,000) | TR-FRET cullin neddylation, biochemical; in the data active means inhibition above about 36%
Rin1-Abl PPI inh = human Rin1-Abl interaction inhibition. TR-FRET Rin1/Abl binding, biochemical. inhibition, % at 7.35 µM. actives 0.4% (n = 360,000); in the data active means inhibition above about 5%, passing the limit was not always enough
LEDGF integ inh = blocks HIV-1 LEDGF/p75-dependent DNA integration; inhibition, % at 3.7 µM; TR-FRET IN-LEDGF/p75 DNA integration, Eu/Cy5; AID 743269; actives 0.64% (n = 370,000);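 active means inhibition above the screen-wide mean plus 3 SD, cut at about 13% in these data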;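 further: signal is the Cy5 over europium emission ratio at 671 and 618 nm; 0% = plate median of compound wells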
MBD2 DNA inh = blocks human MBD2 binding to methylated DNA. TR-FRET, MBD2 binding to methylated oligonucleotide. inhibition, % at 4.4 µM. actives 0.31% (n = 370,000); in the data active means inhibition above about 13%
Neddyl inh conf = cullin neddylation inhibition, confirmation; shares compounds with Neddyl block; TR-FRET cullin neddylation biochemical assay; calls only at 25 µM; actives 13% (n = 1,800); AID 652217; in the data active means inhibition above about 40%;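 further: neddylation substrate is the cullin 1 ring ligase complex with SKP2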
* marks the source's active call; other numbers are inactive results; i = inactive; nt = no result shown; + = active, no number.

SMILES	KLK7 zymogen act	UHRF1 MBD2 ctr	Neddyl block	Rin1-Abl PPI inh	LEDGF integ inh	MBD2 DNA inh	Neddyl inh conf
O=C(CN1CCOCC1)Nc1nc(-c2ccc(Cl)cc2)cs1	0	-1	i	0	2	-2	nt
c1nc2sc3c(c2c2nnnn12)CCC3	-3	-1	+	-5	2	1	i
Cc1ccc(CNC(=O)[C@@H](NC(=O)C2CCN(C(=O)[C@@H](N)CC(C)C)CC2)C(C)C)cc1	0	-1	i	2	1	-5	nt
COc1cccc(C(=O)Nc2ccccc2OC(F)(F)F)c1	0	-2	i	1	-4	2	nt
CC(=O)COc1ccc2c3c(c(=O)oc2c1)CCCC3	0	-5	nt	-2	3	-4	nt
Cc1c(OCc2nn[nH]n2)ccc2c3c(c(=O)oc12)CCC(C)C3 (stereo not drawn)	-9	-2	+	-4	0	2	i
O=C(Cn1nc(-c2ccco2)ccc1=O)Nc1cc(Cl)ccc1Cl	6	-3	+	-2	-6	0	i
CCOc1cc(C2NC(=O)c3ccccc3O2)ccc1OC (stereo not drawn)	-3	3	+	-1	-1	3	i
NS(=O)(=O)c1ccc(O)c(NC(=O)c2ccc([N+](=O)[O-])o2)c1	0	42*	i	-2	-3	-6	nt
O=C(NNC(=S)Nc1ccc(Cl)cc1Cl)c1ccc(N2CCOCC2)c([N+](=O)[O-])c1	0	-2	i	0	0	-8	nt
c1ccc(Cn2c(-c3ccccc3)nc3nc4ccccc4nc32)cc1	-1	2	+	-2	0	3	i
O=c1oc2ccccc2c2oc3cc(O)c(O)cc3c12	0	-10	nt	-3	5	-4	nt
CC1(C(=O)Nc2ccc3c(c2)OCCO3)CSCC(=O)N1CCc1ccccc1F (stereo not drawn)	0	-1	i	nt	-1	-2	nt
CC(C)OC(=O)C(C#N)c1nc2ccccc2nc1N1CCCC1 (stereo not drawn)	nt	nt	+	2	nt	nt	i
COc1cccc2c1C(=O)c1c(O)c3c(c(O)c1C2=O)CC(O)(C(C)=O)CC3OC1CC(O)C(O)C(C)O1 (stereo not drawn)	1	81*	i	-7	-3	78*	nt
O=C(COC(=O)c1ccc[nH]c1=O)NC1CCCCCC1	0	56*	i	0	-5	0	nt
CCCC[C@H](C(=O)N(C)c1ccccc1)[C@@H](O)c1ccc(C(C)=O)cc1	1	-3	nt	nt	8	-2	nt
CCCc1nc2c3ccccc3ccn2c1Cc1ccc(C)cc1	0	18	i	1	-2	2	nt
O=C(Nc1ccc2c(c1)oc1ccccc12)C1CC1	0	-2	i	-1	-2	1	nt
CO/N=C\C(=N\Nc1ccc(OC)cc1)C(=O)c1ccccc1	0	38*	i	-2	0	-6	nt
CCCCn1c2nc3ccccc3nc2c2c(=O)n(CC(C)C)cnc21	0	-1	+	-2	-1	-2	i
O=C(CN1CCN(C(=O)c2ccco2)CC1)Nc1ccc(F)cc1F	1	1	i	0	-2	5	nt
O=C(CSc1nc2ccsc2c(=O)n1CC1CCC(C(=O)O)CC1)c1ccc(F)cc1 (stereo not drawn)	0	-1	i	-2	5	-3	nt
CCOC(=O)Cn1nc(/C=C/c2ccccc2)ccc1=O	3	-2	+	1	3	-6	+
Cc1cccn2c(/C=N/OCc3cccc(F)c3)c(-c3ccc(Cl)cc3)nc12	0	23*	+	1	-1	8	i
CC(C)(C)c1ccc(C(=O)N2CCCC2c2cccs2)cc1 (stereo not drawn)	0	15	i	-1	-8	9	nt
